# Test results taken from paper PMC4336329 (PLoS ONE, 2015).
# The campaign covered roughly 310,000 compounds. About 2,200 (0.71%) showed an effect of 50% or more. Effects have a minus sign here. Only a selection was taken, and strong results are over-represented in it overall.
# Target: human ether-à-go-go-related gene (hERG) potassium channel (human, UniProt Q12809)
# Assay: primary screen, population patch clamp on CHO cells stably expressing hERG; higher = less effect of the substance
# human ether-à-go-go-related gene (hERG) potassium channel, sequence (Q12809 whole entry, looked up): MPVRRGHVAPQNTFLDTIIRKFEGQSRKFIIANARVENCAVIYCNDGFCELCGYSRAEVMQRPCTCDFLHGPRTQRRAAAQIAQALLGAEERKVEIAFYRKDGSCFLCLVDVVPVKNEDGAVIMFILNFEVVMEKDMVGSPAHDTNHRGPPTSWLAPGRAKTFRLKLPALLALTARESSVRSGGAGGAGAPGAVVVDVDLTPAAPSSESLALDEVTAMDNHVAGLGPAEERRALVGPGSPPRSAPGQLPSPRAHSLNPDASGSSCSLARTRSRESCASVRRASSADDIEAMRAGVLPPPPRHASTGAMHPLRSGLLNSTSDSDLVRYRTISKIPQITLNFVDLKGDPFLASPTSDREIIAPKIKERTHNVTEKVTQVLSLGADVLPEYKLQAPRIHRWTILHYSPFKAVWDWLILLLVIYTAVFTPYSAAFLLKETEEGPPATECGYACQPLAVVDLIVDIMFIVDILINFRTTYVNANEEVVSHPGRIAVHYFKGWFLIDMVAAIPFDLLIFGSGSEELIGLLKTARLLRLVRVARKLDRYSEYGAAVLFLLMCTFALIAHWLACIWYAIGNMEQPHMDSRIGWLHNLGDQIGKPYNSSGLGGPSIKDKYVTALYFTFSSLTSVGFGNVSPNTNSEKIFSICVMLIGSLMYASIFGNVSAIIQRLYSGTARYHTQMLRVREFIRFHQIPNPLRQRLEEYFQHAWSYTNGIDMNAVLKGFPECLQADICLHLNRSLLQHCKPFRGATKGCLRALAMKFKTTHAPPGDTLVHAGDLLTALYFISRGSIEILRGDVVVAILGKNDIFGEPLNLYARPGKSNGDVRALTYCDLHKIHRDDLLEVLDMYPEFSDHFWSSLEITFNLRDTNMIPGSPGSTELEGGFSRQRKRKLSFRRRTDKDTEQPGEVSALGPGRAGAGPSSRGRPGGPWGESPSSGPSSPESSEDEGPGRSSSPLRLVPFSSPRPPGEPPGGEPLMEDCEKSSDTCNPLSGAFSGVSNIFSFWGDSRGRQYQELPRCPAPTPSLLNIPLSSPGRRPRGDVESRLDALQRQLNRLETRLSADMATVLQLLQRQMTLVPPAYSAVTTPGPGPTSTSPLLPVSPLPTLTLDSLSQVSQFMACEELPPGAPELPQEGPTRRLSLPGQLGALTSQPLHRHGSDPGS
row,SMILES,"hERG current change (%, negative = inhibition) at 1uM [%]"
1,CC12CC3(C)CC(C)(C1)CC(C(=O)NCC(=O)O)(C2)C3,19.5
2,NC(=O)CSc1nnc(CNc2ccc(F)cc2)n1CC1CCCO1 (stereo not shown),-1.77
3,COc1ccc(N2CCN(CC(O)COc3cc(C)cc(C)c3)CC2)cc1.Cl (stereo not shown),-17.5
4,Cc1ccc(C(=O)N/C(=C/c2ccccc2)C(=O)NCc2ccncc2)cc1,-37.7
5,CCCCCn1c(=O)c(C(=O)NCc2ccncc2)c(O)c2ccccc21,2.72
6,COc1cc(NC(=S)NCc2cccnc2)cc(OC)c1,15.1
7,Cc1nc2ccccc2c(=O)n1-c1ccc([N+](=O)[O-])cc1,11.2
8,O=C(NCc1ccco1)C(NS(=O)(=O)c1cccc2nsnc12)c1ccccc1 (stereo not shown),7.81
9,Cl.Clc1ccc(CN2C3=NCCCN3c3ccccc32)cc1Cl,-51.4
10,COc1ccc(C(C)=O)cc1CN1C(=O)NC2(CCCCCCC2)C1=O,19.8
11,CC1C(=O)C(C)C(c2ccc([N+](=O)[O-])cc2)NC1c1ccc([N+](=O)[O-])cc1 (stereo not shown),-4.32
12,CSCCC(/C(O)=C(\C#N)c1nc2ccccc2[nH]1)N1C(=O)c2ccccc2C1=O (stereo not shown),5.68
13,Cc1cc(=O)oc2c3c(cc(OCC(=O)NCc4ccco4)c12)OC(C)(C)CC3,-1.54
14,CCN(CC(=O)Nc1c(F)cccc1F)C(=O)c1ccc(C#N)cc1,8.99
15,O=C(COC(=O)c1ccc[nH]c1=O)Nc1ccc2c(c1)OC(F)(F)O2,9.4
16,COc1ccc(C(=O)C2CCCN(Cc3nc4ccccc4nc3C)C2)cc1OC (stereo not shown),-83.3
17,CCOc1ccc(CN2CCCC(CNC(=O)c3ccc(F)cc3)C2)cc1CO (stereo not shown),-50.5
18,CN1CCN(CCCCOc2ccccc2-c2ccccc2)CC1.O=C(O)C(=O)O,16.8
19,CC(C)=CCN1CCC(n2nccc2NC(=O)c2ccccc2Cl)CC1,-43
20,c1ccc(Cc2noc(CN3CCN(C4CCc5ccccc5C4)CC3)n2)cc1 (stereo not shown),-76.1
21,Nc1ccc(-n2nnnc2-c2ccco2)cc1,11.1
22,O=C(NCCc1ccccc1)c1ccc2nccnc2c1,20.4
23,CN(C)S(=O)(=O)N1CCC(Oc2cccc(C(=O)NC3CCCCC3)c2)CC1,2.87
24,CCOC(=O)C1(Cc2cccc(OC)c2)CCN(Cc2ccccc2)CC1,-7.08
25,CCNC(=O)c1cc2c(=O)n3cccc(C)c3nc2n(CCc2ccccc2)c1=N,-90.7
26,CC(OC(=O)CCC1CCCCC1)C(=O)Nc1ccc(S(N)(=O)=O)cc1 (stereo not shown),9.83
27,COc1ccccc1OCC(O)Cn1c(=N)n(CCN2CCCCC2)c2ccccc21.Cl (stereo not shown),-27.9
28,NC(=O)COC(=O)c1ccc(Oc2ccccc2)cc1,4.12

row,SMILES,"hERG current change (%, negative = inhibition) at 1uM [%]"
1,Cc1ccc(/C=N\NC(=O)CCc2n[nH]c(=O)[nH]c2=O)o1,10.9
2,CCN(C(=O)/C=C/c1ccc(OC)cc1)C1CCS(=O)(=O)C1 (stereo not shown),-3.05
3,CC(C(=O)Nc1cccc([N+](=O)[O-])c1)N1CCN(C/C=C/c2ccccc2)CC1 (stereo not shown),-74.2
4,COCCN(CCOC)S(=O)(=O)c1ccc(C(=O)NC2CCN(Cc3ccccc3)CC2)cc1.Cl,-1.24
5,CC(=O)NC(c1ccco1)c1ccc2cccnc2c1O (stereo not shown),-3.48
6,COCCn1c(=O)c2c(nc3n2CC(C)CN3CCc2ccccc2)n(C)c1=O (stereo not shown),-9.39
7,COc1ccccc1/C=C(/NC(=O)c1ccccc1)C(=O)NCCCn1ccnc1,13.6
8,Cc1c(NC(=S)N2CCN(c3cccc(Cl)c3)CC2)c(=O)n(-c2ccccc2)n1C,9.46
9,CCCC(c1nnnn1C(C)(C)CC)N1CCN(C2CCCC2)CC1.Cl (stereo not shown),-17.8
10,Cc1ccccc1OCC(O)CN1CCC(C)CC1.Cl (stereo not shown),-6.73
11,COC(=O)c1sc(S(=O)(=O)NC(C)C(=O)O)c(C(=O)OC)c1C (stereo not shown),-4.83
12,Cc1cc(N2CCN(S(=O)(=O)c3ccccc3)CC2)c2ccccc2n1,-78.6
13,Cc1ccc(S(=O)(=O)N(C(=O)c2ccncc2)c2ccc3oc4c(c3c2)CCCC4)cc1[N+](=O)[O-],19.2
14,CCOC(=O)C1(CC2CC2)CCN(Cc2cn[nH]c2-c2cccc(F)c2)CC1,-57.6
15,CC(C)(C)S(=O)(=O)c1cnc2c(-c3ccsc3)cnn2c1N,15.9
16,CCOc1cccc2sc(N(CCN(CC)CC)C(=O)c3cccc([N+](=O)[O-])c3)nc12.Cl,-44.9
17,O=Nc1c(O)[nH]c2ccc(Cl)cc12,4.46
18,C=CCn1c(SCCN2CCCC2)nc2c([nH]c3ccccc32)c1=O,-63.9
19,Cc1ccc(N(CC(O)CN2CCCC2)S(=O)(=O)c2ccccc2)cc1 (stereo not shown),-47.4
20,COC(=O)c1c(C)[nH]c(C(=O)C(C)OC(=O)C2CC2)c1C (stereo not shown),10
21,CC(C(=O)N1CCc2ccccc21)N1CCN(Cc2ccc(Cl)cc2)CC1 (stereo not shown),-30.9
22,COc1ccc(-c2nnnn2C(C)C)cc1,11.1
23,CCn1ccnc1CNC(=O)CC1C(=O)NCCN1Cc1ccc(F)cc1Cl (stereo not shown),13.5
24,COc1ccc(CN2CCN(Cc3cccn3-c3ncccn3)CC2CCO)c(C)c1C (stereo not shown),-80.4
25,CCOc1ccccc1NC(=O)C(c1ccccc1)N1CCN(CC(=O)N2CCOCC2)CC1 (stereo not shown),-79.7
26,CCn1cc(CN(C)C(=O)/C=C/c2ccc([N+](=O)[O-])cc2)c(C)n1,-35.3
27,COc1ccc(CN2C3CCCC2CC(NC(=O)Nc2ccccc2)C3)cc1 (stereo not shown),-64
